Measured values published in ChEMBL document CHEMBL1961873, “Compounds: GSK PKIS; Assays: Nanosyn kinase panel” (2012).

Tests used:
[1] = target: Ephrin type-A receptor 2 (Homo sapiens) (UniProt P29317); details: at 0.1 µM
[2] = target: Ephrin type-A receptor 2 (Homo sapiens) (UniProt P29317); details: at 1 µM
[3] = target: T1, Ephrin type-A receptor 3 (Homo sapiens) (UniProt P29320); details: at 0.1 µM
T1 sequence (whole entry): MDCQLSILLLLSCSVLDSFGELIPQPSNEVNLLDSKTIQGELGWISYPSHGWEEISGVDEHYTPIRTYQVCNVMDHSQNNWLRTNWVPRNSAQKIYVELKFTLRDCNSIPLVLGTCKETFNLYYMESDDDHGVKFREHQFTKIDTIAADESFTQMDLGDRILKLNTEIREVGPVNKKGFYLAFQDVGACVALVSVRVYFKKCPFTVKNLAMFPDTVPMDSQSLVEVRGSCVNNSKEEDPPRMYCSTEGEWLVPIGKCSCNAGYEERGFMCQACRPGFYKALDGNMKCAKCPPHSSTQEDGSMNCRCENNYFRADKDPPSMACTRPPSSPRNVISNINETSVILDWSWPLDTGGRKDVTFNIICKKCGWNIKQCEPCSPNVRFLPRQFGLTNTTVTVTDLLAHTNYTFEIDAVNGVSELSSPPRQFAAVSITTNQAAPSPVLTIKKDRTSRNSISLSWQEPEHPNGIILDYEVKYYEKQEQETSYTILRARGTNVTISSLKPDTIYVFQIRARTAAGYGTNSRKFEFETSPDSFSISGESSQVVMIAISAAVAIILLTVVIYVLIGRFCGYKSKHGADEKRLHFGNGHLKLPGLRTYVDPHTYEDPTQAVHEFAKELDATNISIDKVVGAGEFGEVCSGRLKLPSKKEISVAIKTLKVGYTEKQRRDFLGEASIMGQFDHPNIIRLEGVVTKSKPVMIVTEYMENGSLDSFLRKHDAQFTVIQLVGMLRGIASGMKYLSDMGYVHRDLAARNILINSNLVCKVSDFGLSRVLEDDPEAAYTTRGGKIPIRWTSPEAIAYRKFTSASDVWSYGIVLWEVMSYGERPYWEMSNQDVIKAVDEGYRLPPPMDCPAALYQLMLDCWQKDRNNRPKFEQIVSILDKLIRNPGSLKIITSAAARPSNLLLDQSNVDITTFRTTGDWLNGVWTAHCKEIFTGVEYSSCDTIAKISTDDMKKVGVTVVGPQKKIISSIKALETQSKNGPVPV

[4] = target: T1, Ephrin type-A receptor 3 (Homo sapiens); details: at 1 µM
[5] = target: Ephrin type-A receptor 4 (Homo sapiens) (UniProt P54764); details: at 0.1 µM
Chain of Ephrin type-A receptor 4 (Homo sapiens) (P54764 whole entry): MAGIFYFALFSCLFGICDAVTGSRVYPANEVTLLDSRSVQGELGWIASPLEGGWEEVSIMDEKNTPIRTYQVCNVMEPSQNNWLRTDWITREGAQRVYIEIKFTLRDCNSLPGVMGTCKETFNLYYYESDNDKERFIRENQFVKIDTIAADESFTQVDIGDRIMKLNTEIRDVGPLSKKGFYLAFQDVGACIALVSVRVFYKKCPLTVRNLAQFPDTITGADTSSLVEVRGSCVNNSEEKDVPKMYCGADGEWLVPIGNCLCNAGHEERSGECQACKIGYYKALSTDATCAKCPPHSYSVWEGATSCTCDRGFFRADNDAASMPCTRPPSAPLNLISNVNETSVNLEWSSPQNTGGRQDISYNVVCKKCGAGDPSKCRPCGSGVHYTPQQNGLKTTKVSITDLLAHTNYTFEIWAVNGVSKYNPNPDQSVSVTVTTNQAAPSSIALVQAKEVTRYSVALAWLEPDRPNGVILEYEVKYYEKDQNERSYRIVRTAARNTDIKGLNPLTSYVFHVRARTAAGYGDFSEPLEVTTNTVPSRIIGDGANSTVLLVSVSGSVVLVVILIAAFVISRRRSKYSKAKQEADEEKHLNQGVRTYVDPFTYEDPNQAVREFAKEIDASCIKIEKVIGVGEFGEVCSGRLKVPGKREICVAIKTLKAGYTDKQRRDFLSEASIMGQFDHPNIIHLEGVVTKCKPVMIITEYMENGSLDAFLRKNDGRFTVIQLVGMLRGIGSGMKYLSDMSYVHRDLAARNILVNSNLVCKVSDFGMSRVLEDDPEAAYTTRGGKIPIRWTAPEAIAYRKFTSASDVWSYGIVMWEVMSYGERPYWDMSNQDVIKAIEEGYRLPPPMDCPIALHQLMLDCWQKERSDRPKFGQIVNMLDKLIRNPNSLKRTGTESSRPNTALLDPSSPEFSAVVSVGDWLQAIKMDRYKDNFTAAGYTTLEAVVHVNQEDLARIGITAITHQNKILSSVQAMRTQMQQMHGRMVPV

[6] = target: Ephrin type-A receptor 4 (Homo sapiens) (UniProt P54764); details: at 1 µM
[7] = target: T2, Ephrin type-B receptor 2 (Homo sapiens) (UniProt P29323); details: at 0.1 µM
T2 sequence (whole entry): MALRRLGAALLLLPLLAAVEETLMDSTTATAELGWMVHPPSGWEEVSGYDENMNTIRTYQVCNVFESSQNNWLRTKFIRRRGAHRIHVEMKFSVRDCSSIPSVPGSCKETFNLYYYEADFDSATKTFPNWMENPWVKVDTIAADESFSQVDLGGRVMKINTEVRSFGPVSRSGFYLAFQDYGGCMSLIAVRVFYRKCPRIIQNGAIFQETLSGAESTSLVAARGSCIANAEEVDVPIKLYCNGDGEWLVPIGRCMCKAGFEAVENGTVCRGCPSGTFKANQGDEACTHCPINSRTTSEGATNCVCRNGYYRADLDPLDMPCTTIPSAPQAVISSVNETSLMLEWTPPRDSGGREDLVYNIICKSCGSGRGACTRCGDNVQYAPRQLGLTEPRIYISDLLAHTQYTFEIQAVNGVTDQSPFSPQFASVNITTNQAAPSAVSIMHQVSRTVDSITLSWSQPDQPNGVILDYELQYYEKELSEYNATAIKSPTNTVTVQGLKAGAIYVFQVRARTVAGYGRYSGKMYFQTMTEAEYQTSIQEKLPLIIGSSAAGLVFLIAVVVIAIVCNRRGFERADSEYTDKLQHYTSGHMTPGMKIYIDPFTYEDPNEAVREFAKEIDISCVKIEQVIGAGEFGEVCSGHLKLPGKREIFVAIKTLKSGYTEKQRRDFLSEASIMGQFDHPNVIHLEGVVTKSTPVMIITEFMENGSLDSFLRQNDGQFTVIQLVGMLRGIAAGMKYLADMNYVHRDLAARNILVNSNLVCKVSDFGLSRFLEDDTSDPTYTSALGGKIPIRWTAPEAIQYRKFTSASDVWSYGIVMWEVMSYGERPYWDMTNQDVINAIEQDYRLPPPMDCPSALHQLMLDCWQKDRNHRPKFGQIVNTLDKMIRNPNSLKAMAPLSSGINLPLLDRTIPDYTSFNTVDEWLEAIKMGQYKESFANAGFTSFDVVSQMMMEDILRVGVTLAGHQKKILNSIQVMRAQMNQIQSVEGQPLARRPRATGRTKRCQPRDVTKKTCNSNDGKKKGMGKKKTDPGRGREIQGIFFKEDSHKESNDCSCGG

[8] = target: T2, Ephrin type-B receptor 2 (Homo sapiens); details: at 1 µM
[9] = target: T3, Ephrin type-B receptor 3 (Homo sapiens) (UniProt P54753); details: at 0.1 µM
T3 sequence (whole entry): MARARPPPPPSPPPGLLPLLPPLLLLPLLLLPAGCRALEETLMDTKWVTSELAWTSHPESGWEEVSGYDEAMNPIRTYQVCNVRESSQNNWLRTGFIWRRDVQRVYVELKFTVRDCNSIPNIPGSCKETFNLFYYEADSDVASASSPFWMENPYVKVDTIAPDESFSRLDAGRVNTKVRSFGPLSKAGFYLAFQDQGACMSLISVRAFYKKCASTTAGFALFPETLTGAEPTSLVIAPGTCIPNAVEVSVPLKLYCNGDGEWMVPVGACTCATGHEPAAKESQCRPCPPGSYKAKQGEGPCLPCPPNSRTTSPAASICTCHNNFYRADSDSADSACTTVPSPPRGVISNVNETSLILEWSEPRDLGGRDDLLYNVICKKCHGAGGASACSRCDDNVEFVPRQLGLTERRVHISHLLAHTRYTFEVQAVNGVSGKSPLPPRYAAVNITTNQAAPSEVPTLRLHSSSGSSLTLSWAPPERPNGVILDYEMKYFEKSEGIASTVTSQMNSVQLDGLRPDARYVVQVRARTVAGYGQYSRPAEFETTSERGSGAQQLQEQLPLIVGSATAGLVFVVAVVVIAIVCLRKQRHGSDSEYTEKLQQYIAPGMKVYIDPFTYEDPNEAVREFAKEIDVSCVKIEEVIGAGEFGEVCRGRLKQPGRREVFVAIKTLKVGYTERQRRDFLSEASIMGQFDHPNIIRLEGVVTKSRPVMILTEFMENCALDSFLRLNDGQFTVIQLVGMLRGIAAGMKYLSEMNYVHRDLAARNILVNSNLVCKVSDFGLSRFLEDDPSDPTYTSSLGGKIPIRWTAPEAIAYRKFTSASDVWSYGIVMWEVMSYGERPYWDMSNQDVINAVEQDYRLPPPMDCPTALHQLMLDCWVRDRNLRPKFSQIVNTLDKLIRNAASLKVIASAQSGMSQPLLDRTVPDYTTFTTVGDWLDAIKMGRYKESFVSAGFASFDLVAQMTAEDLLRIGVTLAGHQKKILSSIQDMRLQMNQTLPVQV

[10] = target: T3, Ephrin type-B receptor 3 (Homo sapiens); details: at 1 µM
[11] = target: T4, Ephrin type-B receptor 4 (Homo sapiens) (UniProt P54760); details: at 0.1 µM
T4 sequence (whole entry): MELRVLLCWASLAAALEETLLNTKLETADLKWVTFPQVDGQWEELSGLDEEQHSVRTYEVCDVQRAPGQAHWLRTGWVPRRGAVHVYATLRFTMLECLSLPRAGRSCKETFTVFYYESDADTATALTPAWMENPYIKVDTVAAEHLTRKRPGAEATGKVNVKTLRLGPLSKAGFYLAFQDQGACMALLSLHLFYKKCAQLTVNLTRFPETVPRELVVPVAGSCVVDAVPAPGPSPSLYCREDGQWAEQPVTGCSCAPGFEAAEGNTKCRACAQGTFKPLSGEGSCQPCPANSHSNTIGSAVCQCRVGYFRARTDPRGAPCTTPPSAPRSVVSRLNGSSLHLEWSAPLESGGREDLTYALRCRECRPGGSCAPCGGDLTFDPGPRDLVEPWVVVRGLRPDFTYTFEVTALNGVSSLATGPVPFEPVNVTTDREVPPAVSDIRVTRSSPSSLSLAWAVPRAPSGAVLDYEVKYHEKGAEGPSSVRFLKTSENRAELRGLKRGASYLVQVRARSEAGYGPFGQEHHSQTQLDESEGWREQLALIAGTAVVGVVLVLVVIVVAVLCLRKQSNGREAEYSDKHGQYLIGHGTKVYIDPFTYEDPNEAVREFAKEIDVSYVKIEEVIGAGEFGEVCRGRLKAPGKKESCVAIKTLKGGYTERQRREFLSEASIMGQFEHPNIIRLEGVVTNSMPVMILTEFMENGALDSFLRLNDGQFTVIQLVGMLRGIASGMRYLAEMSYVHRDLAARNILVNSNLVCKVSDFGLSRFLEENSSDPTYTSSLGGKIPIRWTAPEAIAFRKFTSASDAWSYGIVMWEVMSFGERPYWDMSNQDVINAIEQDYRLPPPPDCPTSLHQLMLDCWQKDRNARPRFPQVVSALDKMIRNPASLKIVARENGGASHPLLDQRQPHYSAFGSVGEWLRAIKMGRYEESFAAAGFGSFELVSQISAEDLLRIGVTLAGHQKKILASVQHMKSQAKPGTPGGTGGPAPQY

[12] = target: T4, Ephrin type-B receptor 4 (Homo sapiens); details: at 1 µM
[13] = target: Receptor tyrosine-protein kinase erbB-2 (Homo sapiens) (UniProt P04626); details: at 0.1 µM
[14] = target: Receptor tyrosine-protein kinase erbB-2 (Homo sapiens) (UniProt P04626); details: at 1 µM
[15] = target: Receptor tyrosine-protein kinase erbB-4 (Homo sapiens) (UniProt Q15303); details: at 0.1 µM
Chain of Receptor tyrosine-protein kinase erbB-4 (Homo sapiens) (Q15303 whole entry): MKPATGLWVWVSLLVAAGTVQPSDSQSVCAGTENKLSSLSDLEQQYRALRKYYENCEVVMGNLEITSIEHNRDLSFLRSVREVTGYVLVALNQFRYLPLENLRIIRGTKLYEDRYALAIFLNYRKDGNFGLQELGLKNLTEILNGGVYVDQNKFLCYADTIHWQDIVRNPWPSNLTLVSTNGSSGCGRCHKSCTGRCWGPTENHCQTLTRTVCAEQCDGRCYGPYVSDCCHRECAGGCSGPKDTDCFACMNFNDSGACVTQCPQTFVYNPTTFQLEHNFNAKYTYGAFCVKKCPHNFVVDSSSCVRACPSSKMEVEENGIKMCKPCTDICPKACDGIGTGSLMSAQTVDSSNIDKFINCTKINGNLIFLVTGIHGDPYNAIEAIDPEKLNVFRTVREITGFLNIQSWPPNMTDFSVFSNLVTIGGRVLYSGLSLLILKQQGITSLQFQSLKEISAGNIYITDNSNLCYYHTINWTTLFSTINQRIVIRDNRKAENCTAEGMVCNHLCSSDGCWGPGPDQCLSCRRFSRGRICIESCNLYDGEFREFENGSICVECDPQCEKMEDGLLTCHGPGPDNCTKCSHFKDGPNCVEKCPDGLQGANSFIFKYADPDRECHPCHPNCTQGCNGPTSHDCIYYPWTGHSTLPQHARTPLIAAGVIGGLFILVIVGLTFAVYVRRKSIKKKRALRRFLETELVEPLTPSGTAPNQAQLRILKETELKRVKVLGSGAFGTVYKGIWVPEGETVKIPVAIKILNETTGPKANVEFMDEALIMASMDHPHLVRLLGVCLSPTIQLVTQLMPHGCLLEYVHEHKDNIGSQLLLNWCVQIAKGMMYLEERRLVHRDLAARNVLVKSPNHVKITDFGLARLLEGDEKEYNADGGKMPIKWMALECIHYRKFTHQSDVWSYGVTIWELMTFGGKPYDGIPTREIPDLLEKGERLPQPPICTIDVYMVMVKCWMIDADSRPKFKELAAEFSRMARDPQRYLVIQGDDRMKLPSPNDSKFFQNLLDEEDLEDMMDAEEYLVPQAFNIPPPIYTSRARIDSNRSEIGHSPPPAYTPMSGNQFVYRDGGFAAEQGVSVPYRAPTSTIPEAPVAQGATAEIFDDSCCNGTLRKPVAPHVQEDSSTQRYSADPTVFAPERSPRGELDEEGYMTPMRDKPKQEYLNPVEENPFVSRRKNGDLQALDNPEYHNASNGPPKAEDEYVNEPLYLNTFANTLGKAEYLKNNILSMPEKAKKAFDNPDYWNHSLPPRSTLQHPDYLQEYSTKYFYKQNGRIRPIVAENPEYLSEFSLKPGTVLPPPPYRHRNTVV

[16] = target: Receptor tyrosine-protein kinase erbB-4 (Homo sapiens) (UniProt Q15303); details: at 1 µM
[17] = target: Tyrosine-protein kinase Fer (Homo sapiens) (UniProt P16591); details: at 0.1 µM;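 also: reported figures are averaged percent inhibition of FER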
[18] = tested on: Epidermal growth factor receptor (Homo sapiens), P00533 [T790M]; details: at 1 µM
[19] = tested on: Epidermal growth factor receptor (Homo sapiens), P00533 [L858R,T790M]; details: at 0.1 µM
Chain of Epidermal growth factor receptor (Homo sapiens), P00533 [L858R,T790M] (P00533 whole entry T790M/L858R, looked up): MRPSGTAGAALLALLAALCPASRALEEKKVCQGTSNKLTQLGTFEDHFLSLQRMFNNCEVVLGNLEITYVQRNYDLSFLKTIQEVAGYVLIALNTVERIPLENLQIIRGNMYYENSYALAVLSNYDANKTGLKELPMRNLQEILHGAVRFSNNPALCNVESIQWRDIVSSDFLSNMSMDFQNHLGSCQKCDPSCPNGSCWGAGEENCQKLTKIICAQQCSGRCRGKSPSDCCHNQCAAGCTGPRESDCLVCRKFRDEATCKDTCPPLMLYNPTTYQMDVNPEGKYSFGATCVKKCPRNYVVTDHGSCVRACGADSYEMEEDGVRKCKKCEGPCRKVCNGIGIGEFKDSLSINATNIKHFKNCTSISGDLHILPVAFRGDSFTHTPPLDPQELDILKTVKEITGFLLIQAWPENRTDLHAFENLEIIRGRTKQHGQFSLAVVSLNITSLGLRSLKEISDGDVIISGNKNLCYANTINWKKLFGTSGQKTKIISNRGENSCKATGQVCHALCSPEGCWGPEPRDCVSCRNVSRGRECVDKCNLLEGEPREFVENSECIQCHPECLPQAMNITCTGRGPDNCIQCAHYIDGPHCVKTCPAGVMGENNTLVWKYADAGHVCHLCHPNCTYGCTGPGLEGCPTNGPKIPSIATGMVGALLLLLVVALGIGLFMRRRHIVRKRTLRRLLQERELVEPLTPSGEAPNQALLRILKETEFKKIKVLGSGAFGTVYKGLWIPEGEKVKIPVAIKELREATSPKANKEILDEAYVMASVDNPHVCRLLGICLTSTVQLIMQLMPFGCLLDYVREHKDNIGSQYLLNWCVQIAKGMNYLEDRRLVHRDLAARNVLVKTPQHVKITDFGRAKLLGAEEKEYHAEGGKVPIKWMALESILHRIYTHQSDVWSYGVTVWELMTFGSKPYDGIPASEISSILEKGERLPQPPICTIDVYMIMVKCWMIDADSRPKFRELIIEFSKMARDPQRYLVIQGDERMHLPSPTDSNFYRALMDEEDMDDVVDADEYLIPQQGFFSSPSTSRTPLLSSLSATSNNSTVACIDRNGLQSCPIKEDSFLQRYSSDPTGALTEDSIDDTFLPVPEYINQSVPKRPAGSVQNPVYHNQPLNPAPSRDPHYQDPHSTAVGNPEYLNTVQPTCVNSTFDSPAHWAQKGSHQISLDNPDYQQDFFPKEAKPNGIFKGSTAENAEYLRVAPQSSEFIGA

[20] = tested on: Epidermal growth factor receptor (Homo sapiens), P00533 [L858R,T790M]; details: at 1 µM

Chain of Ephrin type-A receptor 2 (Homo sapiens) (P29317 whole entry): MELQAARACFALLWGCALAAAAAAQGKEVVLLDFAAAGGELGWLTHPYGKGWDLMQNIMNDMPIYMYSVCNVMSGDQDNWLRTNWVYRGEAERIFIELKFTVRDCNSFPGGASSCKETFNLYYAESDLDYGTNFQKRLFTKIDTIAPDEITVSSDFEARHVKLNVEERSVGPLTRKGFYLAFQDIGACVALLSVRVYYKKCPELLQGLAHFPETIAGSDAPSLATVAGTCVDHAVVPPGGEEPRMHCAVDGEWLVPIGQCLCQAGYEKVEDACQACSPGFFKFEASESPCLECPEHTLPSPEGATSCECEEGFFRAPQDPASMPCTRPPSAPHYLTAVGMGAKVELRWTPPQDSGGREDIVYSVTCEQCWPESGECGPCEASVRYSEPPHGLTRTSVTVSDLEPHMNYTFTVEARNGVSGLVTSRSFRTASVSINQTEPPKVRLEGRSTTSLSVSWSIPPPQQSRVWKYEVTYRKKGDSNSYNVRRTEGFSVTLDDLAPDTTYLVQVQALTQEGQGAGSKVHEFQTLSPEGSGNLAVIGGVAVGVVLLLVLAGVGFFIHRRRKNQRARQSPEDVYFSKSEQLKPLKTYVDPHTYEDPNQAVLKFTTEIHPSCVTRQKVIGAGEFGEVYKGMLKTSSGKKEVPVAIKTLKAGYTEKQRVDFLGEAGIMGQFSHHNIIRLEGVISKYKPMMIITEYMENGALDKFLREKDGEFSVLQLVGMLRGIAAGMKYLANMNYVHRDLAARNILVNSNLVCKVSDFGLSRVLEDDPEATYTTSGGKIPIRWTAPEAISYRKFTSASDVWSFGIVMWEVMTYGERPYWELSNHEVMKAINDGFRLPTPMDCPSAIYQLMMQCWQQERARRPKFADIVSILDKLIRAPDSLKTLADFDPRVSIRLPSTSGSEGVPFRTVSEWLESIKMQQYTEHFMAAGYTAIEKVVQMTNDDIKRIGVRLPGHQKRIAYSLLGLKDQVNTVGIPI

Structure (SMILES)	inhibition [1] [%]	inhibition [2] [%]	inhibition [3] [%]	inhibition [4] [%]	inhibition [5] [%]	inhibition [6] [%]	inhibition [7] [%]	inhibition [8] [%]	inhibition [9] [%]	inhibition [10] [%]	inhibition [11] [%]	inhibition [12] [%]	inhibition [13] [%]	inhibition [14] [%]	inhibition [15] [%]	inhibition [16] [%]	inhibition [17] [%]	inhibition [18] [%]	inhibition [19] [%]	inhibition [20] [%]
N#Cc1c(NC(=O)c2cccc3ccccc23)sc2c1CCCC2	-4.77	-1.43	2.05	4.38	6.92	2.64	5.23	6.91	5.39	3.56	3.79	3.28	1.65	-0.24	6.37	8.55	2.88	–	–	–
CS(=O)(=O)CCNCc1nc(-c2ccc3ncnc(Nc4ccc(F)c(Cl)c4)c3c2)cs1	2.15	1.65	2.83	4.56	11.7	21	13.7	22.5	6.15	9.44	1.4	8.6	7.41	34.5	46.6	83.1	1.44	–	–	–
CCCN1CCC=C(c2ccc(Nc3nc(Nc4ccccc4C(N)=O)c4cc[nH]c4n3)c(C)c2)C1	1.69	-0.07	3.53	2.81	5.85	10.8	8.59	8.88	1.76	2.4	2.74	3.5	2.98	3.15	7.5	27.7	12.8	25.1	7.32	51.6
COC(=O)Nc1nc2cc(Oc3ccc(NC(=O)Nc4cccc(C(=O)O)c4)cc3)ccc2[nH]1	-2.05	-4.67	-2.34	-2.49	4.23	5.32	0.25	3.77	-0.56	-3.97	-2.57	-4.05	-0.03	3.5	2.52	0.22	-1.22	0.98	-0.04	1.58
COc1cc(C=NNc2ncnc3c2cnn3-c2ccccc2)ccc1O	3.61	11.4	4.47	8.46	10.2	17.1	9.57	18.2	3.59	-2.55	2.58	9.64	1.75	-2.49	3.71	6.51	-3.39	2.02	3.12	13.3
Nc1ncnc2occ(-c3ccc(NC(=O)Nc4cccc(C(F)(F)F)c4)cc3)c12	17.2	85	18.4	50.6	46.8	78.3	74.1	78.2	19.6	68.2	31.2	84.4	-0.01	3.75	8.79	15.2	2.94	4.59	0.78	5.43
CCn1c(-c2nonc2N)nc2ccncc21	1.93	1.77	0.73	-0.12	5.04	-7.03	-0.84	–	2.91	-1.68	-0.26	0.27	0.8	-4.21	7.5	9.71	2.5	0.29	-1.07	-0.45
